High-throughput results: PubChem BioAssay, National Center for Advancing Translational Sciences (NCATS)
A selection: hits, their analogues and other compounds. The true share with any hit is near 18%.
TDP1 cell noCPT = qHTS for Inhibitors of human tyrosyl-DNA phosphodiesterase 1 (TDP1): qHTS in cells in absence of CPT; DT40 Tdp1-/- hTDP1 cells, no CPT, ATP luminescence, 48 h; Potency, µM (series often up to 46.2 µM), actives largely listed as inhibitors; 420,000 compounds, 15% hits; AID 686978, 2013; note: nearly all actives have a fitted effect of over 55% in size
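Chicken DT40 Tdp1-/- cells stably complemented with human TDP1 were seeded at 400 cells/well with DMSO in place of 20 nM camptothecin. After compound pinning, cells grew at least 48 hr at 37 °C; viability read by CellTiter-Glo luminescence.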
TDP1 inh = inhibitors of human tyrosyl-DNA phosphodiesterase TDP1; Q9NUW8; recombinant TDP1, AlphaScreen DNA substrate cleavage; Potency, µM (highest dose often 130 µM), hits mostly inhibitors; 350,000 compounds, 0.28% hits; AID 485290; note: nearly all actives have a fitted effect of over 40% in size
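AlphaScreen read-out: signal falls as enzyme removes the 3' tyrosine-FITC from a 5'-biotinylated DNA oligo (15 nM, 5 min, RT). Enzyme was E. coli-made recombinant Tdp1 at 1 nM, exposed to compound for 15 min beforehand; beads 10 ug/ml, 10 min.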
CtBP-E1A blk = blocks the CtBP interaction with E1A. AlphaScreen GST-E1A/His-CtBP binding, 1536-well; active compounds read low. activity change, % (no concentration beside the values). 340,000 compounds, 0.49% hits. AID 651724; in the data active = activity change below about -65%; inconclusive = mostly about -30% to -63%
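Steps: dispense buffer (Tris pH 8.0, NaCl 300 mM, TCEP 1 mM, BSA, Tween 20); add 5X protein mix (GST-E1A, His-CtBP, 125 nM each); pin 23 nL compound; 2 h at 37 °C, dark; add 5X beads (50 ug/mL); 1 h; read.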
Six1-Eya2 blk = blocks human Six1 binding to Eya2. AlphaScreen GST-Six1/His-Eya2 binding, biochemical; active compounds read low. 360,000 compounds, 0.56% hits. Q15475+O00167. activity change, % (concentration not given with the values); in the data active = activity change below about -65%; inconclusive = mostly about -30% to -63%
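AlphaScreen with GST-Six1 and His-Eya2 (5X mix: 250 nM and 500 nM), glutathione donor and nickel acceptor beads; buffer 50 mM Tris pH 8.0, 300 mM NaCl, 1 mM TCEP; 1 h at 37 C in the dark.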
TDP1 cell CPT = growth inhibition of DT40 Tdp1-/-;hTDP1 cells with camptothecin (screen for TDP1 inhibitors); chicken DT40 Tdp1-/-;hTDP1 cells + 20 nM CPT, ATP luminescence, 48 h; Potency, µM (doses to about 46.2 µM), hits mostly inhibitors; 420,000 compounds, 12% hits; AID 686979; note: nearly all actives have a fitted effect of over 55% in size
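Chicken DT40 Tdp1-/- cells complemented with human TDP1, 400 cells/well, exposed to compounds plus 20 nM camptothecin for at least 48 h at 37 C; viability read as ATP content by CellTiter-Glo luminescence.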
IL-1B inflam inh = inhibitors of inflammasome signaling (IL-1 beta secretion). 360,000 compounds, 4.7% hits. activity change, % at 57.5 µM. AID 743279. THP-1 LPS/ATP IL-1B secretion, AlphaLISA, 16 h; active compounds read low; in the data active = activity change below about -50%; inconclusive = mostly about -30% to -49%
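THP-1 cells pretreated 1 hr with compounds (up to 57.5 uM final), then stimulated with LPS (250 ng/mL final) plus ATP (1.25 mM final); secreted IL-1B measured by AlphaLISA after 16 hr, decreased signal indicating inhibition.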
Numbers stand for hits; i = inactive; ? = inconclusive; nt = not tested or not shown. Unless noted, calls come from the whole dose curve; as a rule, active = well fitted curve in the direction sought with a large enough effect; inconclusive = small, poorly fitted or top-dose-only effect, or another doubt; inactive = no such curve, though single readings can be large; an effect the other way counts as inactive or inconclusive.

SMILES | TDP1 cell noCPT | TDP1 inh | CtBP-E1A blk | Six1-Eya2 blk | TDP1 cell CPT | IL-1B inflam inh
COc1cccc(CNC(=O)c2ccccc2N)c1 | i | i | i | i | i | i
Cc1ccc(S(=O)(=O)NC2(C(=O)O)CCCC2)cc1 | i | nt | i | i | i | i
CC(C)(C)OC(=O)NCCc1nnc(SCc2c(Cl)cccc2Cl)o1 | i | i | i | i | i | i
CCC(c1ccc(O)c(O)c1)C(CC)c1ccc(O)c(O)c1 (centres undefined) | 1.8µM | nt | i | i | 2.9µM | -99
CCCCCCc1cc2cc(/C(N)=N/NC(=O)c3ccncc3)c(=O)oc2cc1O | 11.6µM | i | i | i | ? | i
Cc1ccc(C2NC(=O)c3ccccc3N2)s1 (centres undefined) | 4.61µM | i | i | i | 5.8µM | i
O=C(Cc1ccccc1)Nc1cccc(N2C(=O)C=CC2=O)c1 | 4.6µM | i | i | i | 5.2µM | -67
NC(=O)N=Nc1c(O)[nH]c2ccc([N+](=O)[O-])cc12 | i | i | -72 | ? | i | i
O=C(NC1CCCC1)C1C(c2ccccc2)=Nc2ccccc2N1C(=O)c1cc(Cl)cc(Cl)c1 (centres undefined) | 29µM | nt | i | i | 18µM | i
COc1ccccc1-c1cnnc(N/N=C/c2ccc(-c3cccc(Br)c3)o2)n1 | 23.1µM | i | i | i | 14.6µM | i
CCn1cc2nc(SCc3cc(C)ccc3C)n(Cc3ccc(Cl)cc3)c(=O)c2n1 | ? | i | nt | nt | ? | nt
O=C1c2ccccc2C(=O)N1c1cc(=O)c2ccccc2[nH]1 | nt | i | nt | nt | nt | nt
O=C(Nc1ccc(N2CCCC2)cc1)c1cccc(-c2cc3ccccc3oc2=O)c1 | 23µM | i | i | ? | 16µM | i
CC(C)Sc1ncc(Cl)c(C(=O)Nc2ccc(S(=O)(=O)N3CCCCC3C)cc2)n1 (centres undefined) | 18.4µM | i | nt | nt | ? | nt
COc1ccc(S(=O)(=O)N2CCCC(C(=O)NCC3CCCO3)C2)cc1C (centres undefined) | i | i | i | i | ? | i
CCc1nnc(NS(=O)(=O)c2ccc(NC(=O)CCC(=O)O)cc2)s1 | i | nt | i | i | i | i
O=C(Nc1ccc(F)cc1F)c1cc2ccc3cccnc3c2[nH]1 | ? | i | nt | nt | 2.91µM | nt
Cc1ccc(S(=O)(=O)N(CC(=O)N2CCC(C(N)=O)CC2)Cc2ccc(F)cc2)cc1 | i | i | i | i | i | i
CCc1nnc(NC(=O)C23CC4CC(CC(C4)C2)C3)s1 | i | nt | i | i | i | i
COc1ccc(-c2csc(C(C)(O)c3ccc(F)c(F)c3)n2)cc1OC (centres undefined) | ? | nt | i | i | 18µM | i
CN1CCN(CCC(=O)N/N=C/c2cc([N+](=O)[O-])ccc2O)CC1 | ? | i | -77 | -87 | ? | i
C=CCCC(=O)Nc1nc(C)c(-c2csc(Nc3ccccc3OC)n2)s1 | 7.3µM | i | nt | i | 6.5µM | i
Cn1c(CN2CCCC2)nc2cc(NS(=O)(=O)c3ccccc3)ccc21 | i | i | i | i | i | i
COc1ccc(CCn2c(C)cc(C(=O)COC(=O)c3ccc(O)cc3O)c2C)cc1 | ? | nt | i | i | ? | i
CNC(=O)c1sc(Nc2cc(C)ccc2C)nc1C | i | i | i | i | i | i
COc1ccc2c(Cl)cc(NC(=O)Nc3c(C)cccc3C)nc2c1 | 18µM | nt | i | i | 13µM | i
CCc1c(C)nc2ncnn2c1N1CCC(C(=O)NCc2cccc(OC)c2)CC1 | ? | i | i | i | ? | i
COc1ccccc1/C=C/C(=O)Nc1cccc(S(=O)(=O)NC2=NCCCCC2)c1 | ? | i | i | i | ? | -57
Nc1c2c(nn1-c1ccc(C(=O)O)cc1)CNC2 | i | nt | i | i | i | i
